Records with an inconclusive call do not appear. Active and inactive are the calls of the source. Unless noted, the call rests on the fitted dose curve; in most records, active means well fitted curve in the direction sought with a large enough effect; inconclusive means small, poorly fitted or top-dose-only effect, or another doubt; inactive means no such curve, though single readings can be large; an effect the other way counts as inactive or inconclusive.
Tests used:
[1] = molecular target: Lysosomal acid glucosylceramidase (Homo sapiens) (UniProt P04062); test: Glucocerebrosidase-p2 (AID 348; in the data active means potency below about 10 µM; further: potency means the concentration at half of the fitted maximal effect); details: purified GBA, blue fluorogenic substrate, 40 min
Summary of the method: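 Normal human glucocerebrosidase (0.2 nM) with blue fluorogenic substrate (80 uM final) in citrate/phosphate pH 5.9 with 10mM sodium taurocholate, 0.01% tween-20; 40 min RT, NaOH/glycine stop; fluorescence Ex 365/Em 440; AC50 from a titration from 0.6 nM upwards.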

[2] = AP1 Signaling Pathway (AID 357; active means well fitted curve in either direction with a large enough effect, not every such curve was filed as active;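 further: ME-180 reporter cells stimulated with EGF at its EC50 level; on the % scale 0 is the no-effect control and ±100 the full control effect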); details: ME-180 AP-1-bla reporter, EGF-induced, beta-lactamase ratio, 5 h; at 7.69 µM (top of the series) unless noted
Summary of the method: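 Modulation of EGF-driven AP-1 transcription was assessed with a beta-lactamase reporter in ME-180 cells. Compound and EC50 EGF were co-incubated 5 hours at 37 °C before 2.5-hour CCF4 loading at room temperature and dual-emission reading.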

[3] = molecular target: Cytochrome P450 1A2 (Homo sapiens) (UniProt P05177); test: p450-cyp1a2 (AID 410; calls by dose curve; further: potency means the concentration at half of the fitted maximal effect); details: recombinant CYP1A2, luciferin-ME demethylation, luminescence; series mostly up to 57 µM
Summary of the method: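 O-Demethylation of luciferin 6' methyl ether by human CYP1A2 is monitored as luciferase luminescence. Substrate sits at Km (100uM); enzyme is 20nM. Values are scaled to 57 uM furafylline as maximal inhibition.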

[4] = NFAT Signaling Pathway (AID 444; active means well fitted curve in either direction with a large enough effect, not every such curve was filed as active;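 further: carbachol stimulus at about its EC50 of 1 µM final; on the % scale 0 is the no-effect control and ±100 the full control effect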); details: Jurkat NFAT-bla M1, carbachol, beta-lactamase ratio, 5 h; at 7.69 µM (top of the series) unless noted
Summary of the method: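 Jurkat cells carrying an NFAT-driven β-lactamase reporter and co-transfected muscarinic M1 receptor were treated with compound plus carbachol (1 uM final, an EC50 level) for 5 h at 37 °C. CCF4 loading followed for 1 h at RT; 460/530 nm ratio gave %activity.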

[5] = Stat Signaling Pathway (AID 446; active means well fitted curve in either direction with a large enough effect, not every such curve was filed as active;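 further: ME-180 cervical cancer cells given 40 pM IL-6 alongside compound; SIE-controlled beta-lactamase reporter measured as 460/530 nm FRET emission ratio; on the % scale 0 is the no-effect control and ±100 the full control effect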); details: ME-180 SIE beta-lactamase reporter, IL-6 stimulated, 5 h; at 7.69 µM (top of the series) unless noted
Summary of the method: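 Compound effects on IL-6-induced STAT reporter activity were measured in ME-180 cells. After overnight culture, cells were co-treated with 40 pM IL-6 for 5 hrs before beta-lactamase substrate loading at room temperature.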

[6] = molecular target: Glucocorticoid receptor (Homo sapiens) (UniProt P04150); test: GR-GFP Redistribution (AID 450;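 active means compounds whose dose series gives a full or clear partial fitted curve of increased nuclear translocation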; further: potency means the concentration at half of the fitted maximal effect); details: U2OS GR-GFP nuclear translocation, laser cytometry, 2 h
[7] = molecular target: Mitogen-activated protein kinase 10 (Mus musculus) (UniProt Q61831); test: JNK3 AlphaScreen Assay (AID 530; active means well fitted curve in either direction with a large enough effect, not every such curve was filed as active;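 further: kinase came from lysate of stimulated human HepG2 cells; signal reports phosphorylation of biotinylated GST-cJun 1-79 at Ser73 with 10 µM ATP; on the % scale 0 is the no-effect control and ±100 the full control effect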); details: JNK3 lysate, c-Jun phosphorylation; series mostly up to 57.1 µM
Summary of the method: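 Phosphorylation of biotinylated GST-cJun(1-79) at Ser73 is measured by AlphaScreen proximity luminescence. Enzyme is JNK3 in HepG2 lysates activated with interleukin-1beta and tumor necrosis factor alpha; ATP is 10 uM final.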

[8] = molecular target: Cytochrome P450 3A4 (Homo sapiens) (UniProt P08684); test: qHTS Assay for Activators of Cytochrome P450 3A4 (AID 885); details: recombinant CYP3A4, Luciferin-PPXE luminescence, 60 min; series mostly up to 57.1 µM; further: nearly all actives have a fitted effect of over 65% in size; further: potency means the concentration at half of the fitted maximal effect
Summary of the method: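 CYP3A4 activity: Luciferin-PPXE O-dealkylation, 25uM substrate, 200mM KPO4, RT throughout. Read-out is luciferase luminescence; higher values reflect activation.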

[9] = qHTS Assay for Lipid Storage Modulators (AID 1519; calls by dose curve); details: Drosophila S3 cells, BODIPY lipid droplet/cell ratio, laser cytometry, cells loaded with oleic acid; for activity change, negative = inhibition: at 57.5 µM (top of the series)
Summary of the method: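 Cells seeded at 5,000 per well were treated with compounds over a concentration series and loaded with oleic acid (400 uM, as added). Lipid droplet fluorescence (488 nm excitation, 500-530 nm channel) was read by laser-scanning cytometry and normalized to 20 uM Triacsin C.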

[10] = molecular target: Dual specificity protein kinase CLK4 (Homo sapiens) (UniProt Q9HAZ1); test: qHTS Assay for Inhibitors of CDC-like Kinase 4 (Kinase-Glo Assay) (AID 1770); details: recombinant Clk4, Kinase-Glo ATP depletion luminescence; series mostly up to 66.7 µM; further: nearly all actives have a fitted effect of over 65% in size; further: potency means the concentration at half of the fitted maximal effect
Summary of the method: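 Recombinant human Clk4 (25 nM) phosphorylated RS repeat peptide (100 uM) with 1 uM ATP in Tris pH 7.5/MgCl2/EGTA/DTT/Triton buffer for 4.5 h at room temperature. Residual ATP was quantified by Kinase-Glo luciferase luminescence.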

[11] = molecular target: Dual specificity protein kinase CLK4 (Homo sapiens) (UniProt Q9HAZ1); test: qHTS Assay for Inhibitors of CDC-like Kinase 4 (ADP-Glo Assay) (AID 1771); details: recombinant CLK4, ADP-Glo luminescence; series mostly up to 80 µM; further: nearly all actives have a fitted effect of over 70% in size; further: potency means the concentration at half of the fitted maximal effect
Summary of the method: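 Compounds are pin-transferred onto substrate mix (100 uM RS peptide, 1 uM ATP), then 25 nM Clk4 is added. After 1 hr at room temperature, ADP-Glo reagent runs 45 min, detection reagent 30 min, then luminescence is read.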

[12] = molecular target: Dual specificity protein kinase CLK4 (Homo sapiens) (UniProt Q9HAZ1); test: qHTS Assay for Inhibitors of CDC-like Kinase 4 (ADP-FP Assay) (AID 1795); details: Transcreener ADP fluorescence polarization; series mostly up to 50 µM; further: nearly all actives have a fitted effect of over 60% in size; further: potency means the concentration at half of the fitted maximal effect
Summary of the method: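 Recombinant human Clk4 (6.25 nM) phosphorylated RS repeat peptide (100 uM) with 1 uM ATP in Tris pH 7.5/MgCl2/EGTA/DTT/Triton buffer for one hour. ADP was quantified by Transcreener competitive fluorescence polarization against an ADP calibration curve.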

[13] = molecular target: Ubiquitin carboxyl-terminal hydrolase 1 (Homo sapiens) (UniProt O94782); test: Inhibitors of USP1/UAF1: Pilot qHTS (AID 504865); details: purified USP1/UAF1, Ub-rhodamine cleavage fluorescence; series mostly up to 54.9 µM;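 further: rhodamine fluorescence freed from ubiquitin-rhodamine substrate followed over time; top concentration of the series differs between compounds; on the % scale 0 is the no-effect control and ±100 the full control effect; nearly all actives have a fitted effect of over 35% in size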
Summary of the method: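 USP1/UAF1 complex (1nM) preincubated with compound 15 min at room temperature, then Ub-Rho substrate (150nM final) added. Fluorescence read kinetically at 480/540 nm, 6 reads every 60 seconds. Buffer: 50mM HEPES pH 7.8, 0.5mM EDTA, 0.1 mg/ml BSA, 1mM TCEP, 0.01% Tween-20.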

[14] = Primary qHTS for small molecule stabilizers of the endoplasmic reticulum resident proteome: Secreted ER Calcium Modulated Protein (SERCaMP) assay (AID 1508630); details: SH-SY5Y GLuc-SERCaMP (Gaussia luciferase released on ER calcium loss) secretion, thapsigargin, luminescence; series mostly up to 38.4 µM; further: on the % scale 0 is the no-effect control and ±100 the full control effect
Summary of the method: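 The SH-SY5Y reporter protocol was run at 3 concentrations up to 38.3 uM (primary) or 11 concentrations (follow-up): 16 h compound, 100 nM thapsigargin for 4 h, then extracellular luciferase luminescence.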

[15] = molecular target: Glucocorticoid receptor (Homo sapiens) (UniProt P04150); test: GR-EFC Redistribution (AID 451; calls by dose curve; further: potency means the concentration at half of the fitted maximal effect); details: CHO-K1 GR-EFC translocation, beta-gal luminescence, 2 h
Summary of the method: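 CHO-K1 cells stably expressing nuclear-localized β-gal enzyme acceptor and GR fused C-terminally to the enzyme donor fragment; ligand-driven nuclear translocation restores β-gal by complementation. Compounds titrated up to 46 uM final, 2 h at 37 °C; luminescence read.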

[16] = qHTS Assay for Identification of Small Molecule Agonists for Hypoxia Response Element Signaling Pathway (AID 914; active means well fitted activation curve with a large enough effect in the signal ratio, with a control signal flat, not every such curve was filed as active; the % refers to the signal ratio; further: potency means the concentration at half of the fitted maximal effect); details: ME-180 (cervical carcinoma) HRE-bla reporter, beta-lactamase ratio, CoCl2, 17 h; activation: stronger effect = higher value
Summary of the method: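 Compounds in a titration series were added to ME-180 reporter cells alongside an EC50 level of CoCl2. After 17 hours, beta-lactamase activity was read as the 460nm/530nm emission ratio of CCF4, giving AC50 values.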

[17] = molecular target: 3',5'-cyclic-AMP phosphodiesterase 4B (Homo sapiens) (UniProt Q07343); test: qHTS Assay for Inhibitors of PDE-IV (AID 607; active means well fitted activation curve with a large enough effect in the main read-out, with a control signal flat, not every such curve was filed as active; further: % of control where 0% means no effect); details: HEK293 ACTOne CNG channel cells, membrane potential fluorescence; series mostly up to 22.9 µM
Summary of the method: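 ACTOne HEK293 cells carry a modified cAMP-gated CNG channel and express endogenous PDE4; plated 1000 cells/well, compounds up to 22.9 uM final. Membrane-potential dye fluorescence (ex 535/em 590) was read; parental cells received 10 uM forskolin + 100 uM RO 20-1724.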

[18] = molecular target: Cytochrome P450 3A4 (Homo sapiens) (UniProt P08684); test: qHTS Assay for Inhibitors and Substrates of Cytochrome P450 3A4 (AID 884); details: recombinant CYP3A4, Luciferin-PPXE luminescence; series mostly up to 57.1 µM; further: nearly all actives have a fitted effect of over 50% in size; further: potency means the concentration at half of the fitted maximal effect
Summary of the method: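 Luminescent readout of luciferin produced by CYP3A4 (20 nM) dealkylation of Luciferin-PPXE, 25 uM (its KM). NADPH-driven reaction ran 60 min at RT after 10 min compound preincubation; data scaled to 57 uM ketoconazole as 100% inhibition.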

[19] = measured here: cell count channel max response
[20] = measured here: lipid channel max response

Chain of Dual specificity protein kinase CLK4 (Homo sapiens) (Q9HAZ1 whole entry, looked up): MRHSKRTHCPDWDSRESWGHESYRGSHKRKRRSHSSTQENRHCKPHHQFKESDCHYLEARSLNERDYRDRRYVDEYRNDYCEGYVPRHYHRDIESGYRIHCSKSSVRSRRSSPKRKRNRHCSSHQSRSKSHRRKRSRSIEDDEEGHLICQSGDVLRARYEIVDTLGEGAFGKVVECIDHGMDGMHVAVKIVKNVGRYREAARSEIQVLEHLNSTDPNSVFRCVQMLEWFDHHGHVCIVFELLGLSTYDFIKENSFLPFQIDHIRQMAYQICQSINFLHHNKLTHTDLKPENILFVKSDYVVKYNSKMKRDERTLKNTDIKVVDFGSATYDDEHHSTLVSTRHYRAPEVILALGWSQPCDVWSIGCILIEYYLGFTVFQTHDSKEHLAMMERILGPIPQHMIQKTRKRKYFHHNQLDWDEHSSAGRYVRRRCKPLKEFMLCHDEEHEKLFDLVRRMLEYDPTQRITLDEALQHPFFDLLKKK
Chain of Cytochrome P450 1A2 (Homo sapiens) (P05177 whole entry, looked up): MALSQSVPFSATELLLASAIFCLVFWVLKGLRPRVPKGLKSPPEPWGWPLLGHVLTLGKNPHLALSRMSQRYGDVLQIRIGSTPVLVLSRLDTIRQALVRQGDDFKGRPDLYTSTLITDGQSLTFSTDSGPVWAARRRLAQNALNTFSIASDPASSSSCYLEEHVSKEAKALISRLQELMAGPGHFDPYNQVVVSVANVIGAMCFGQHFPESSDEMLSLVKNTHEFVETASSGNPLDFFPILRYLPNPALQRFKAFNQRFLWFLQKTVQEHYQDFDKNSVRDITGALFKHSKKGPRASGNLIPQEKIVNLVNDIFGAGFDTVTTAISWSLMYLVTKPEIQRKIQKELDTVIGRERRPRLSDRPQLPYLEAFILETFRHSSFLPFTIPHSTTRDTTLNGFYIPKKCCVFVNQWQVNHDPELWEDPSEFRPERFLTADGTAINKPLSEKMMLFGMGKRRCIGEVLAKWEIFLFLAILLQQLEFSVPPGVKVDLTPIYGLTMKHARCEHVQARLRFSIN
Chain of Ubiquitin carboxyl-terminal hydrolase 1 (Homo sapiens) (O94782 whole entry, looked up): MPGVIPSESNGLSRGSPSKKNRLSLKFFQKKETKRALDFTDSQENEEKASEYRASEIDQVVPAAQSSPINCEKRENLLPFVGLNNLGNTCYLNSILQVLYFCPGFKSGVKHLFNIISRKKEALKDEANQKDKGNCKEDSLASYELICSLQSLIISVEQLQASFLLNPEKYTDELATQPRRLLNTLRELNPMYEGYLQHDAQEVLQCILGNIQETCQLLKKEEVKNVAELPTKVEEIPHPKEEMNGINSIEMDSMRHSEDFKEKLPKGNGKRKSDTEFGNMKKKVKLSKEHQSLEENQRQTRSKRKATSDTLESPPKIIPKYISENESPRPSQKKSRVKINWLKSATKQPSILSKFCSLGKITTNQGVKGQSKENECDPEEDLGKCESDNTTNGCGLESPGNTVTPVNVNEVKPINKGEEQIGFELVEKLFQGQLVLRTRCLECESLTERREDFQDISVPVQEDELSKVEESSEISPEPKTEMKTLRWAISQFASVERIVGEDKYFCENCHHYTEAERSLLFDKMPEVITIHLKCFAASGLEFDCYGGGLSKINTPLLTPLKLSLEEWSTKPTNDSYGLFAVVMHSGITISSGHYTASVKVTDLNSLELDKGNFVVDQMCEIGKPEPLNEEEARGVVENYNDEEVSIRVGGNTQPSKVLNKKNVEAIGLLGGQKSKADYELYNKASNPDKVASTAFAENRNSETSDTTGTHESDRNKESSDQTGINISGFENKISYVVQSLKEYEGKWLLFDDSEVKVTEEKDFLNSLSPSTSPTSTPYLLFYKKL
Chain of Lysosomal acid glucosylceramidase (Homo sapiens) (P04062 whole entry, looked up): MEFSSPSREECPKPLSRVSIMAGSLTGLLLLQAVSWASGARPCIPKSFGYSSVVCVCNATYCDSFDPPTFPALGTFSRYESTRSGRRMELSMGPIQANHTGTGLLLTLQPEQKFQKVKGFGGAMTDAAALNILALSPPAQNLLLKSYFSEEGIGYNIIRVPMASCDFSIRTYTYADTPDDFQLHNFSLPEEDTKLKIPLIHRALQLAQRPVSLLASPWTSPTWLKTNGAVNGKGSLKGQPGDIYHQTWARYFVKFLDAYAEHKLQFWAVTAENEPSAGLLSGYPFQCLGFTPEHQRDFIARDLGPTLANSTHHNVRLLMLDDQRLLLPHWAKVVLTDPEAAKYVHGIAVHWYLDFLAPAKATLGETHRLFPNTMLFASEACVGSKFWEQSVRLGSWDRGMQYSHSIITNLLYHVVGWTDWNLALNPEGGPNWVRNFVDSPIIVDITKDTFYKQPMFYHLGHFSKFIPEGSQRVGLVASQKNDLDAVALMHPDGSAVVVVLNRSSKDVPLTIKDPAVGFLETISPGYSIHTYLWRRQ
Chain of Glucocorticoid receptor (Homo sapiens) (P04150 whole entry, looked up, the tested form may be a part): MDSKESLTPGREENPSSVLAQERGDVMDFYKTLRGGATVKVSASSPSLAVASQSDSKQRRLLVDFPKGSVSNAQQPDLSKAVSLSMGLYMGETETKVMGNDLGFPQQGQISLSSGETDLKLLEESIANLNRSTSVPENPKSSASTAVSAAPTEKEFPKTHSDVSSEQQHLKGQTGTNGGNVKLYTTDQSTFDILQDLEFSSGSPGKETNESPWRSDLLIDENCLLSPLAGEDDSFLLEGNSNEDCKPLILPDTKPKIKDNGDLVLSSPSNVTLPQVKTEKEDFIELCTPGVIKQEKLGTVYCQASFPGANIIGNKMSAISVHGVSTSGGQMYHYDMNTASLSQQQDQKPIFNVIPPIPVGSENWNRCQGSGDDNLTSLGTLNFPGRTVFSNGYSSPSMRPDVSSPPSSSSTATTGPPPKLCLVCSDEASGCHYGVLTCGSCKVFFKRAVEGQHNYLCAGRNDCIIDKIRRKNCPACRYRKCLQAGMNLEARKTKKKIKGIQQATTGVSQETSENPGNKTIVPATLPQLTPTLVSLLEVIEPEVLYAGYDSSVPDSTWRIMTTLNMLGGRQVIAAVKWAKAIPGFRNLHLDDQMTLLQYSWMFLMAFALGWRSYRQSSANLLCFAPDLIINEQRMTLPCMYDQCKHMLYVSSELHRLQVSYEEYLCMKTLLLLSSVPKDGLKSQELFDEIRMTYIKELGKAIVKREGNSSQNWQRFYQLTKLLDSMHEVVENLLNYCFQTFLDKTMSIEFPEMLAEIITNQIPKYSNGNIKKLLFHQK
Chain of Cytochrome P450 3A4 (Homo sapiens) (P08684 whole entry, looked up): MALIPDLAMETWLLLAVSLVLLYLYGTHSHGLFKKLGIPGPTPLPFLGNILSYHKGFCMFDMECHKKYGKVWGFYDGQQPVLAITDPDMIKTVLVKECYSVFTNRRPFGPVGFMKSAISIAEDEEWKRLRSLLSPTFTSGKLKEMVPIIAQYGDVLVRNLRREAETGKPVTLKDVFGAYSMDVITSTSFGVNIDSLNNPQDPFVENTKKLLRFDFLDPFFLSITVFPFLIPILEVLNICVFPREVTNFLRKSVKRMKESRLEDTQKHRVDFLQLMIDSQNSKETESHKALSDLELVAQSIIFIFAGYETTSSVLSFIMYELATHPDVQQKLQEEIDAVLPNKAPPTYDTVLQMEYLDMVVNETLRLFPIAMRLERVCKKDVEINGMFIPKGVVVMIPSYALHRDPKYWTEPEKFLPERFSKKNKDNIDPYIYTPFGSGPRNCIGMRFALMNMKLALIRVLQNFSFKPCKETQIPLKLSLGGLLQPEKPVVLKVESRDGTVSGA
Chain of 3',5'-cyclic-AMP phosphodiesterase 4B (Homo sapiens) (Q07343 whole entry, looked up): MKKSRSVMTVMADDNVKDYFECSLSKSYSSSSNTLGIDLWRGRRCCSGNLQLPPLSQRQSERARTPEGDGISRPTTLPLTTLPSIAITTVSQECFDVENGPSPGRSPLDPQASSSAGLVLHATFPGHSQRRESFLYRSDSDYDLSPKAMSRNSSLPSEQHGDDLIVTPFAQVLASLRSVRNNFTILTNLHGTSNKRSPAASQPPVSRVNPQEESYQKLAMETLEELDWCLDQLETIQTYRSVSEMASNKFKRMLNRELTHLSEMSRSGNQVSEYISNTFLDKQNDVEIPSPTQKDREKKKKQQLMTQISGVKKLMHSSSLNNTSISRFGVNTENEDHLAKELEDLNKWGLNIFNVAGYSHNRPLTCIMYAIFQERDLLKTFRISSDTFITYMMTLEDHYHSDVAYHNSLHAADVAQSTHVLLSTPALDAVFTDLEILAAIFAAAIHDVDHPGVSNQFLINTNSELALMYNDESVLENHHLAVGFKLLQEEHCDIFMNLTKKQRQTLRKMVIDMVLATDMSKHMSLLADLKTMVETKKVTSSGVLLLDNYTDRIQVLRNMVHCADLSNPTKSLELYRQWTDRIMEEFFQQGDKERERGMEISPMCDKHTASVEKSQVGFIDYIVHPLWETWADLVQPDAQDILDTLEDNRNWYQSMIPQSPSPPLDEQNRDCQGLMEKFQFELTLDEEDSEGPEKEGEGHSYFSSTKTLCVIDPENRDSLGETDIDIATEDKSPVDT

O=c1cnc2cnc(N3CCOCC3)nc2n1CCc1ccccc1
3.8%: max response [9, 20]
active: Potency [3] 3.16 µM | Potency [10] 7.08 µM | Potency [11] 7.94 µM | Potency [12] 8.91 µM
inactive: Potency [1] > 11.4 µM | activity change, negative = inhibition [2] -4.12% | activity change, negative = inhibition [4] -13.2% | activity, negative = inhibition [5] -10.2% | Potency [6] > 9.22 µM | outcome [7] | Potency [8] | activity change, negative = inhibition [9] 3.67% | Potency [13] | Potency [14]
1.44%: max response [9, 19]

CN(C)c1ncc2nc(-c3ccccc3)c(=O)n(-c3ccccc3)c2n1
15.8%: max response [9, 20]
22.5%: max response [9, 19]
active: Potency [3] 0.398 µM | Potency [16] 0.631 µM
inactive: Potency [1] > 11.4 µM | activity change, negative = inhibition [2] 15.6% | activity change, negative = inhibition [4] 23.9% | Potency [15] > 46 µM | outcome [7] | activity change, negative = inhibition [9] -3.18% | Potency [10] | Potency [11] | Potency [12] | Potency [13] | Potency [14]

O=c1c(-c2ccc(F)cc2)nc2cnc(N3CCNCC3)nc2n1Cc1ccc(F)cc1
9.79%: max response [9, 20]
7.95%: max response [9, 19]
active: activity change, negative = inhibition [2] 115% [activator] | Potency [3] 15.8 µM | activity change, negative = inhibition [4] 163% [activator] | Potency [18] 7.94 µM
inactive: Potency [1] > 11.4 µM | Potency [15] > 46 µM | outcome [7] | Potency [17] | Potency [8] | activity change, negative = inhibition [9] 2.38% | Potency [10] | Potency [11] | Potency [12] | Potency [13] | Potency [14]

FC(F)(F)c1ccccc1-c1cc(NCc2ccccc2)ncn1
20.1%: max response [9, 20]
14.8%: max response [9, 19]
active: Potency [3] 12.6 µM | Potency [8] 10 µM
inactive: Potency [1] > 11.4 µM | activity change, negative = inhibition [2] -15.2% | activity change, negative = inhibition [4] -0.248% | activity, negative = inhibition [5] 4.93% | Potency [6] > 46 µM | Potency [15] > 46 µM | outcome [7] | Potency [18] | activity change, negative = inhibition [9] 5.85% | Potency [10] | Potency [11] | Potency [12] | Potency [14]

Cn1cc(-c2nc3cnc(Oc4ccccc4)nc3n(C3CC3)c2=O)c2ccccc21
active: Potency [3] 5.01 µM
inactive: Potency [1] > 11.4 µM | activity change, negative = inhibition [2] 13.1% | activity change, negative = inhibition [4] 9.34% | Potency [6] > 9.22 µM | Potency [15] > 46 µM | outcome [7] | Potency [17] | Potency [8] | activity change, negative = inhibition [9] 1.27% | Potency [10] | Potency [11] | Potency [12] | Potency [13] | Potency [14]
1.6%: max response [9, 19]
0.0554%: max response [9, 20]

Source: PubChem BioAssay (NCATS)
